{"source": "PubChem BioAssay AID1778", "about": "(Sanford-Burnham Center for Chemical Genomics, 2009)", "note": "Where “and” joins values, the source holds several entries; their conditions need not be identical. Identical values can stand only once. Screen size: about 290,000 compounds; about 260 (0.09%) were called active. Many of the other results were omitted from the sample, so actives are more common in it than they were. Entries with a potency or affinity are not part of this list. Values without a mark were called inactive. No stated cut-off is given here; in the data, active means inhibition above about 50%; inactive means the rest.", "data": [{"target": "Kappa-type opioid receptor (Homo sapiens) (UniProt P41145)", "sequence (P41145 whole entry, looked up)": "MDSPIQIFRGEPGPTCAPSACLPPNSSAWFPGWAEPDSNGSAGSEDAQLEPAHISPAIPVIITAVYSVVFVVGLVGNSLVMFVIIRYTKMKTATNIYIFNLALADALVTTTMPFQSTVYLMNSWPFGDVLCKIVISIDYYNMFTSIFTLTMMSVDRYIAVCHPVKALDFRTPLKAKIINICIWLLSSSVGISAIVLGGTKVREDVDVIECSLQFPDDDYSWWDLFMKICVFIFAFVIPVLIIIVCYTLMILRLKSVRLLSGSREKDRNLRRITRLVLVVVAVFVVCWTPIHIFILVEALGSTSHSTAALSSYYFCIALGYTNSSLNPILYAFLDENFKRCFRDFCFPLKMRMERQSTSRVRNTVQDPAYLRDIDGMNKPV", "test": "kappa opioid receptor blockers – cell-based, luminescence, uHTS (AID 1778)", "details": "KOR beta-arrestin recruitment, antagonist mode, active compounds read high; at 10 µM unless noted", "values": [{"smiles": "O=C(OCCCOc1ccc(F)cc1)c1ccc(O)cc1O", "inhibition": "-20.5%"}, {"smiles": "CCC(=O)Nc1ccc(C(=O)n2ccc(C)n2)cc1", "inhibition": "5.2%"}, {"smiles": "Cc1ccc(C(=O)N/C(=C\\c2ccc(F)cc2)C(=O)NCCCn2ccnc2)cc1", "inhibition": "21.6%"}, {"smiles": "CCN1C(=O)c2ccccc2S(=O)(=O)c2ccc(C(=O)N3CCOCC3)cc21", "inhibition": "16.4%"}, {"smiles": "CCCOc1cccc(-c2cc(C(=O)NN)c3ccccc3n2)c1", "inhibition": "-44.7%"}, {"smiles": "C=CCOC(=O)C(=O)/C=C/c1ccc2c(c1)Cc1ccccc1-2", "inhibition": "-23.3%"}, {"smiles": "O=C(Oc1ccc(Cl)c2cccnc12)c1cccc([N+](=O)[O-])c1", "inhibition": "-2.7%"}, {"smiles": "Cn1c(CNC(=O)c2ccccc2F)nnc1SCC(=O)NCc1ccccc1", "inhibition": "-10.1%"}, {"smiles": "CN(NC(=O)COc1ccccc1)c1ccccc1", "inhibition": "5.9%"}, {"smiles": "N#Cc1ccc(CN2CCN(C(=O)c3ccccc3)CC2)c(Cl)c1", "inhibition": "-1.5%"}, {"smiles": "O=C(O)c1cc(Nc2cc(Cl)c3nonc3c2[N+](=O)[O-])ccc1O", "inhibition": "-28%"}, {"smiles": "O=C(Nc1nnc(SCc2ccc(F)cc2)s1)c1cccnc1Cl", "inhibition": "13%"}, {"smiles": "COc1ccc(/C=C2\\SC(=N)N(c3ccc(F)cc3)C2=O)cc1OC", "inhibition": "-9.7%"}, {"smiles": "CCOC(=O)c1cnn(-c2nc(SC)nc3sc4c(c23)CCCC4)c1N", "inhibition": "5.6%"}, {"smiles": "CCOc1ncccc1C(=O)NCCc1ccc(S(N)(=O)=O)cc1", "inhibition": "-2.5%"}, {"smiles": "COC(=O)c1sc(N)c(C(=O)OC)c1CSc1nnnn1C", "inhibition": "-5.2%"}, {"smiles": "CCC1CCCCN1CCCNC(=O)c1csc2c1CCCCC2", "note": "(stereo unspecified)", "inhibition": "-8.9%"}, {"smiles": "Cc1cc(C(=O)Nc2ccc(Br)cc2)cs1", "inhibition": "9.2%"}, {"smiles": "O=C(NCCc1ccccn1)c1ccc(OC(F)F)cc1", "inhibition": "19.2%"}, {"smiles": "Clc1cc2cccnc2c2ccccc12", "inhibition": "1.4%"}, {"smiles": "CCOC(=O)C1(Cc2ccccc2)CCN(Cc2cc(OC)c3c(c2)OCO3)CC1", "inhibition": "-13.9% [at 20 µM]"}, {"smiles": "COc1ccccc1OC(C)C(=O)NNC(=S)NC1CCCC1", "note": "(stereo unspecified)", "inhibition": "1.5%"}, {"smiles": "Fc1ccc(-c2ccnc(=S)[nH]2)cc1", "inhibition": "2.9%"}, {"smiles": "COc1cc(OC)c(OC)cc1/C=N/NC(=S)NCC1CCCO1", "note": "(stereo unspecified)", "inhibition": "1.1%"}, {"smiles": "CN(C)C(=O)c1c2c(nc3ccccc13)-c1ccccc1CC2", "inhibition": "7.9%"}, {"smiles": "O=C(NCc1ccco1)C(=O)c1cn(CC(=O)N2CCCC2)c2ccccc12", "inhibition": "-7.4%"}, {"smiles": "COc1ccc(NC(=O)CSc2nc3sc(C)cc3c(=O)n2C)c(OC)c1", "inhibition": "-25.7%"}, {"smiles": "Nc1nc2sc3c(c2c(=O)s1)CCCC3", "inhibition": "-49.8%"}, {"smiles": "O=[N+]([O-])c1c(Nc2ccc(O)cc2)cc(Cl)c2nonc12", "inhibition": "104% (active)"}, {"smiles": "CC(C)CCn1nnnc1CN1CCN(c2ccc(F)cc2)CC1", "inhibition": "-16.4% [at 20 µM]"}, {"smiles": "CCOC(=O)c1c(CN2CCCCC2)n(C)c2ccc(OC)c(S(=O)(=O)c3ccccc3)c12", "inhibition": "4.2%"}, {"smiles": "COc1ccc(-c2nnc(NC(=O)c3ccc4c(c3)OCCO4)o2)cc1", "inhibition": "29.6%"}, {"smiles": "COc1ccc(C(=O)N/N=C(\\C)c2ccccn2)cc1OC", "inhibition": "95% (active)"}, {"smiles": "CC1=C(C(=O)Nc2ccccc2C)C(c2ccccc2)NC(=O)N1", "note": "(stereo unspecified)", "inhibition": "-32.2%"}, {"smiles": "CC(C)(C)C1CCC(=NNC(=S)Nc2cccnc2)CC1", "note": "(stereo unspecified)", "inhibition": "11.2%"}, {"smiles": "CC1SCC(NC(=O)c2cccc(Cl)c2)CS1", "note": "(stereo unspecified)", "inhibition": "-29.1%"}, {"smiles": "C/C(=N\\NC(=O)COc1ccccc1-c1ccccc1)c1ccccn1", "inhibition": "99% (active)"}, {"smiles": "Cc1cc(C)nc(-n2nc(C)cc2Nc2ccccc2)n1", "inhibition": "-25%"}, {"smiles": "Cc1nc(-c2noc(-c3ccc(Cl)cc3)n2)c(C(F)(F)F)o1", "inhibition": "31.9%"}, {"smiles": "CCNCc1cc(Cl)c(OCc2ccccc2)c(OCC)c1", "inhibition": "12.3%"}, {"smiles": "COc1ccc(/C=C/c2ccc3cccc(O)c3n2)cc1Br", "inhibition": "-9.3%"}, {"smiles": "CC(=O)c1cccc(NC(=O)COC(=O)c2ccc(S(C)(=O)=O)c([N+](=O)[O-])c2)c1", "inhibition": "18.1%"}, {"smiles": "O=C(NCC1CCCO1)C(c1ccc(F)cc1)N(Cc1ccc2c(c1)OCO2)C(=O)c1ccc(CN2CCOCC2)o1", "note": "(stereo unspecified)", "inhibition": "-17.9% [at 20 µM]"}, {"smiles": "CC1(C)CC(=O)C(/C=N/c2ncccc2C(=O)O)=C(O)C1", "inhibition": "-24.7%"}, {"smiles": "Cc1cc(Cl)ccc1NC(=O)Cn1cncn1", "inhibition": "-2.4%"}, {"smiles": "O=C(Cc1cccs1)Nc1ccccc1C(=O)O", "inhibition": "27.3%"}, {"smiles": "Fc1ccc(NC(=S)NC2CC3CCC(C2)N3Cc2ccco2)cc1", "note": "(stereo unspecified)", "inhibition": "22.9% [at 20 µM]"}, {"smiles": "CC1=C/C(=N\\NC(=S)NCCc2ccccc2)CC(C)(C)C1", "inhibition": "-16.1%"}, {"smiles": "N=C1S/C(=C\\c2ccco2)C(=O)N1c1nccs1", "inhibition": "71% (active)"}, {"smiles": "COc1ccc(N2CCN(C(C)C(=O)N3CC(C)OC(C)C3)CC2)cc1", "note": "(stereo unspecified)", "inhibition": "-2.4%"}, {"smiles": "CC(/C=C\\c1cccnc1)=C/C(=O)O", "inhibition": "-0.4% and 17.9%"}, {"smiles": "CCOc1ccc(S(=O)(=O)N(C)CC(=O)NCc2ccco2)cc1", "inhibition": "5%"}, {"smiles": "COCCSc1nnc(NC(=O)CSc2ccccc2)s1", "inhibition": "-18.1%"}, {"smiles": "Cc1ccc(-c2csc(N3C(=N)SCC3=O)n2)cc1", "inhibition": "26.9%"}, {"smiles": "Nc1ccc(N=Nc2ccccc2)c2cccnc12", "inhibition": "-4.3%"}, {"smiles": "O=C1CC(C2CCCO2)C(=O)N1c1ccc(Cl)c(Cl)c1", "note": "(stereo unspecified)", "inhibition": "-15.9% [at 20 µM]"}, {"smiles": "CC(Oc1ccc(Br)cc1)C(=O)NCc1ccccn1", "note": "(stereo unspecified)", "inhibition": "-23.9% [at 20 µM]"}, {"smiles": "N#CC(=C1N=c2ccccc2=N1)c1c(O)[nH]c2ccccc12", "inhibition": "-33.6%"}, {"smiles": "N#C/C(=C\\c1ccco1)C(=O)Nn1cnnc1", "inhibition": "1%"}, {"smiles": "Cc1ccc(-n2[nH]c(C)c(/C=N/c3cccc(C)n3)c2=O)cc1", "inhibition": "21.8%"}, {"smiles": "CCOC(=O)c1ccc(N/N=C/c2cc(Br)cc([N+](=O)[O-])c2O)cc1", "inhibition": "60.8% [at 20 µM] (active)"}, {"smiles": "Cc1ccc(C(=O)Nc2nnc(-c3ccco3)o2)cc1C", "inhibition": "40.8%"}, {"smiles": "CC1CCCCN1C(=O)COc1ccccc1F", "note": "(stereo unspecified)", "inhibition": "-32.6% [at 20 µM]"}, {"smiles": "C/C(=N/NC(=O)CNC(=O)c1ccccn1)c1ccc([N+](=O)[O-])cc1", "inhibition": "6.2%"}, {"smiles": "CCCNC(=S)N1CCN(c2nc(-c3ccc(C)cc3)cs2)CC1", "inhibition": "-15.3% [at 20 µM]"}, {"smiles": "Cc1ccc(S(=O)(=O)Nc2cccc3ncccc23)s1", "inhibition": "107% (active)"}, {"smiles": "Cc1cc(=S)nc(-c2ccccn2)[nH]1", "inhibition": "-17.8%"}, {"smiles": "Cc1ccc(C)n1-n1c(C)nc2scc(-c3ccccc3)c2c1=O", "inhibition": "-3.4%"}, {"smiles": "O=C(NNc1ccccn1)C(c1ccccc1)c1ccccc1", "inhibition": "11.4%"}, {"smiles": "Cc1cccnc1Nc1nc(-c2ccccc2)cs1", "inhibition": "1.5%"}, {"smiles": "Cc1ccc(C(=O)N[C@@H](C)CN2C3=NC[C@H](C)N3C[C@H]2Cc2ccc(O)cc2)cc1Br", "inhibition": "45.3%"}, {"smiles": "O=S(=O)(Nc1cccc2ccccc12)c1ccccc1", "inhibition": "-10.6%"}, {"smiles": "COc1ccc(NC(=O)/C(Cl)=C(/Cl)S(=O)(=O)Cc2ccc(C)cc2)cn1", "inhibition": "47.9%"}, {"smiles": "Nc1c2c(nc3sc4c(c13)CCCC4)-c1ccccc1CC2", "inhibition": "9.5%"}, {"smiles": "O=Nc1ccc(O)c2ncccc12", "inhibition": "7.2%"}, {"smiles": "CN(C)S(=O)(=O)c1cccc(C(=O)Nc2cc(Cl)ccc2O)c1", "inhibition": "-1.5%"}]}]}
